Laboratory results published in PubChem BioAssay AID624481 (The Scripps Research Institute Molecular Screening Center, 2012).
Unmarked numbers belong to inactive results. The source made the active and inactive calls. No stated cut-off is given here; in the data, active means inhibition above about 50%; inactive means the rest.

The compounds below were run against Prolyl endopeptidase-like (Mus musculus) (UniProt Q8C167) (assay: mouse PREPL enzyme inhibition by screening hits – biochemical, gel-based competitive ABPP, fluorescence, HTS hits, PREPL inhibitor project (AID 624481)). Conditions: purified mouse PREPL, at 20 µM, hits give high values.
Prolyl endopeptidase-like (Mus musculus), sequence (Q8C167 whole entry, looked up): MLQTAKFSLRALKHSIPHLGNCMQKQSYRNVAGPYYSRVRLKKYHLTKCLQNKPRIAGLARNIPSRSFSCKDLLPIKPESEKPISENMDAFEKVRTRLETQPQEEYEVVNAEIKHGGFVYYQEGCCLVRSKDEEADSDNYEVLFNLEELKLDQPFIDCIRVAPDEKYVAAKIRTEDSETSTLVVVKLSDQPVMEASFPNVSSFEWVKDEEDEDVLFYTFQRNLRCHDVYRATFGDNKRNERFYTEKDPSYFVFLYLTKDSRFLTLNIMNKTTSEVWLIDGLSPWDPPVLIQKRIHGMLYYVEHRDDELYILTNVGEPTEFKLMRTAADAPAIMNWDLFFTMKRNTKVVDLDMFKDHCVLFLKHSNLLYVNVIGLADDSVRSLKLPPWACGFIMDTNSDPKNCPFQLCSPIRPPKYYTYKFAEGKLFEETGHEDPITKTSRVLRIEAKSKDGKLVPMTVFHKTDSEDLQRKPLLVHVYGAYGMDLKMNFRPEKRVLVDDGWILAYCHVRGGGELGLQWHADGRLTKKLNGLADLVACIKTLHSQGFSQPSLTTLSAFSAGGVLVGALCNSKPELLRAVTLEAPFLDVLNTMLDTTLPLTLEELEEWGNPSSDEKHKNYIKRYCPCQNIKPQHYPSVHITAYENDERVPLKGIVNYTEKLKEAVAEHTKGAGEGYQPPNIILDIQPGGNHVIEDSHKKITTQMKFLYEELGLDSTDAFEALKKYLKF

Row | Compound | inhibition
1 | Cc1ccc(C)c(-c2nn(-c3cc(N4CCN(CCO)CC4)ccc3[N+](=O)[O-])c(=O)c3ccccc23)c1 | 7%
2 | Cc1cc(N2CCN(C)CC2)nc2ccc(NC(=O)CCC(=O)N3CCN(c4ccc([N+](=O)[O-])cc4)CC3)cc12 | -92%
3 | CCN1C(=O)CC(c2ccccc2)N(C2CCCC2)c2nc(Nc3ccc(C(=O)NC4CCN(C)CC4)cc3OC)ncc21 (configuration not stated) | -25%
4 | CN1CCN(C(=O)C2=C[C@@H](c3ccc(C(F)(F)F)cc3)C[C@@H](OCCCCO)O2)CC1 | -28%
5 | COc1ccc(N2CCN(c3nc4c(C)cccn4c(=O)c3/C=C(\C#N)C(N)=O)CC2)cc1 | -53%
6 | CCN(CC)CCNc1ccc(CO)c2sc3ccccc3c(=O)c12 | -23%
7 | CNc1oc(-c2ccccc2Cl)nc1P(=O)(c1ccccc1)c1ccccc1 | 10%
8 | Oc1c(CN2CCOCC2)cc(COCc2ccccc2)c2cccnc12 | -145%
9 | CCN1CCCC1CNC(=O)c1ccc2c(c1)NC(=O)/C(=C\c1ccc(OC)c(OC)c1)S2 (configuration not stated) | 3%
10 | CNCCC(Oc1ccc(C(F)(F)F)cc1)c1ccccc1 (configuration not stated) | -58%
11 | O=C(C1=C[C@@H](c2ccc(Br)cc2)C[C@@H](OCc2ccc(CO)cc2)O1)N1CCOCC1 | -26%
12 | CC(=O)N1CCN(c2ccc(NCc3ccc(-c4cccc(Cl)c4)o3)cc2)CC1 | 39%
13 | CC[C@@H](C)[C@@H]1CN([C@@H](C)CN2CCC[C@H]2CN2C(N)=NC[C@H]2C(C)C)C(=N)N1CCc1ccc(Cl)c(Cl)c1 | -48%
14 | CCC[C@@H](CN1CCC[C@H]1CN1C(N)=NC[C@@H]1Cc1ccccc1)N1C[C@@H]([C@H](C)CC)N(CCCC2CCCC2)C1=N | 9%
15 | COc1ccc(NC(=O)c2ccc(-c3ccc(-c4noc(C)n4)cc3C)cc2)cc1N1CCN(C)CC1 | -16%
16 | COc1ccc(Nc2nc(N3CCCC3)c3ccccc3n2)cc1 | -50%
17 | CCCCC(CC)C(=O)Nc1cc(C(=O)NCCC)ccc1N1CCC2(CC1)CC(c1ccccc1)=NO2 (configuration not stated) | -141%
18 | COc1ccc(C2CC(c3cccc(C)c3)n3nc(N)nc3N2)cc1 (configuration not stated) | -50%
19 | O=C(C1=C[C@@H](c2ccccc2)C[C@@H](OCc2ccc(CO)cc2)O1)N1CCN(Cc2ccc3c(c2)OCO3)CC1 | -73%

Row | Compound | inhibition
20 | CN1CCN(C(=O)C2=C[C@@H](c3ccc4c(c3)OCO4)C[C@@H](OCc3ccc(CO)cc3)O2)CC1 | -46%
21 | CC(C)(C)n1cnc2cc(NCc3ccc(Br)cc3)ccc21 | -12%
22 | CCCCCN=C(N)NN=Cc1c[nH]c2ccc(OC)cc12 | -11%
23 | c1cncc(N=c2scc(-c3cccc4ccccc34)n2CCCn2ccnc2)c1 | -95%
24 | COc1ccc(CCNC(=O)c2cc3c(=O)n4cccc(C)c4nc3n(CCCN3CCOCC3)c2=N)cc1 | -87%
25 | Cc1ccccc1OCc1nnc(SCC(=O)Nc2ccc(N3CCOCC3)c(Cl)c2)n1C | -46%
26 | CN(C)CCc1cc2c(c3c1ccc1ccccc13)OCO2 | -26%
27 | Nc1c(Cl)ncnc1NN=Cc1ccc2ccccc2n1 | -48%
28 | CCc1ccc(OCC(=O)Nc2ccc(N3CCN(C(=O)c4ccccc4)CC3)cc2)cc1 | -73%
29 | CC(C)c1ccc(CNc2ccc(N3CCOCC3)cc2)cc1 | -12%
30 | c1ccc2c(NCCc3c[nH]c4ccccc34)c3ccccc3nc2c1 | -49%
31 | CC(=O)Nc1ccc(C(=O)Cn2c3[n+](c4c(F)c(F)ccc42)CCCCC3)cc1 | -42%
32 | Nc1nn(-c2ccccc2)c(N)c1N=Nc1cccc(F)c1 | 0%
33 | Clc1cccc(-c2ccc(C3Nc4cccc5cccc(c45)N3)o2)c1 | 100% (active)
34 | CN(CC(=O)Nc1ccccc1Cl)C(=O)c1cccc(S(=O)(=O)N2CCN(Cc3ccccc3)CC2)c1 | -6%
35 | CC[C@@H](C)[C@@H]1CN([C@@H](CN2CCC[C@H]2CN2C(N)=NC[C@H]2C(C)C)C(C)C)C(=N)N1CCc1ccc(Cl)c(Cl)c1 | -64%
36 | CN(C)c1ccc(C(CN)c2c[nH]c3ccccc23)cc1 (configuration not stated) | -86%
37 | Cc1c(CN(C)C)c2c(n1Cc1ccccc1)C(=O)c1ccc(Br)cc1-2 | -33%
